These results are taken from PubChem BioAssay (NCATS).

Test [1] has as its target Aldehyde dehydrogenase, mitochondrial (Homo sapiens) (UniProt P05091). In words: qHTS for Inhibitors of the Aldehyde Dehydrogenase Family (ALDH2) Confirmatory screens (AID 2061303; active = well fitted inhibition curve with a large enough effect; title and protocol of this record describe different tests; also: nearly all actives have a fitted effect of over 45% in size; also: potency is read from the fitted curve at half-maximal effect). On the technique in general: In qHTS, concentration-response curves come from the screen itself.
The target in test [2] is Retinal dehydrogenase 2 (Homo sapiens) (UniProt O94788). In words: qHTS for Inhibitors of the Aldehyde Dehydrogenase Family (ALDH1A2) Confirmation screens (AID 2061314). Also: nearly all actives have a fitted effect of over 65% in size. Also: potency is read from the fitted curve at half-maximal effect.
In test [3] the target is Retinaldehyde dehydrogenase 3 (Homo sapiens) (UniProt P47895). The test can be described thus: qHTS for Inhibitors of the Aldehyde Dehydrogenase Family (ALDH1A3) Confirmatory screens (AID 2061311). Also: nearly all actives have a fitted effect of over 60% in size. Also: potency is read from the fitted curve at half-maximal effect.
Test [4] has the same target. The test can be described thus: qHTS for Inhibitors of the Aldehyde Dehydrogenase Family (ALDH1A3) Primary screen (AID 2061315).
In test [5] the target is Aldehyde dehydrogenase 1A1 (Homo sapiens) (UniProt P00352). In words: qHTS for Inhibitors of the Aldehyde Dehydrogenase Family (ALDH1A1) Confirmatory screens (AID 2061316). Also: nearly all actives have a fitted effect of over 65% in size. Also: potency is read from the fitted curve at half-maximal effect.
The nature of test [6]: qHTS for Inhibitors of the Aldehyde Dehydrogenase Family (ALDH1A2, ALDH1A3, ALDH2, ALDH3A1) (AID 2061307). Also: nearly all actives have a fitted effect of over 50% in size.

“And” between values parts separate entries of the source, which are not always exact repeats. Equal entries are not always repeated. Records with an inconclusive call do not appear. A call without a number means that no potency is given here. The source made the active and inactive calls. Unless noted, calls follow the shape of the dose curve; as a rule, active = well fitted inhibition curve with a large enough effect; inconclusive = small, poorly fitted or top-dose-only effect; inactive = no such curve, though single readings can be large or run the other way.

`O=C(NC1CC(=O)N(c2ccccc2)C1)c1ccc(S(=O)(=O)N2CCOCC2)cc1` (centres undefined): the Potency result in test [1] and in test [2] was “inactive” in each case.
Take `COc1ccc(S(=O)(=O)N2CCC3(CC2)CC(CC(=O)NC2CC2)CCO3)cc1` (centres undefined): the Potency result in test [1] and in test [2] was “inactive” throughout.
For `COc1ccc(C2Nc3ccccc3C(=O)N2Cc2ccco2)cc1COc1ccccc1` (centres undefined), the Potency result in test [1], in test [3] and in test [4] was “inactive” in each case.
With `CC(=O)c1ccc(NC(=O)c2cc(-c3ccc(C)s3)nc3ccccc23)cc1`, the Potency result in test [1] and in test [2] was “inactive” throughout.
With `O=C(Nc1cccnc1)c1ccco1`, the Potency is 12.7 µM (active) in test [1] and 6.34 µM (active) in test [5]. Besides, in test [4], the Potency entry was “inactive”.
For `O=S1(=O)N=C(Sc2ccc3c(c2)OCCO3)c2ccccc21`, the Potency result in test [1] and in test [4] was “inactive” each time.
Regarding `CC(=O)N1CCN(c2nc(-c3ccc(Br)cc3)cs2)CC1`, the Potency in test [1] was 25.1 µM (active); in test [3] it was 12.6 µM (active). In addition, the Potency result in test [4] and in test [5] was “inactive” throughout.
As for `O=C1Nc2ccccc2/C1=C\c1ccc(O)c(Cl)c1`, the Potency in test [1] and in test [2] was 10.1 µM (active) throughout. For the same compound, in test [4], the Potency result is “inactive”.
Take `Cc1ccsc1CN(C)c1ncnc2ccc(-c3ccoc3C)cc12`: the Potency entry in test [1] and in test [4] was “inactive” throughout. Further, in test [2], the Potency is 11.3 µM (active).
With `O=C1c2ccccc2NC(c2ccc(-c3cccc(F)c3)o2)N1O` (centres undefined), the Potency in test [1] was 20.1 µM (active); in test [5], 6.34 µM (active). In addition, the Potency entry in test [4] was “inactive”.
Take `NC(=O)c1c(NC(=O)c2ccco2)sc2c1CCCC2`: the Potency was 8.96 µM (active) in test [1], 10.1 µM (active) in test [2] and 3.57 µM (active) in test [5]. In test [4], the Potency entry was “inactive”.
Consider `COc1cc(F)ccc1-c1ccnc2nc(Cc3ccc(F)cc3)nn12`, for which the Potency result in test [1] and in test [5] was “inactive” each time.
As to `CCN1c2cc(C(=O)Nc3ccc(C#N)cc3)ccc2C(=O)N2CCCCCC21` (centres undefined), the Potency entry in test [1] is “inactive”. Besides, the Potency in test [5] was 6.47 µM (active).
For the compound `CNc1nc2c(s1)C(c1ccccc1Br)CC(=O)N2` (centres undefined), in test [6], the Potency was 10.1 µM (active).
On the same count and under the same terms, the result for `Cc1ccccc1C(=O)N1CCc2cc(-c3nc(NC(=O)CC4CCOCC4)sc3C)ccc21` reads 4.47 µM (active); that for `O=C(O)c1csc(-n2nc(-c3ccc(F)c(F)c3)cc2Cc2nn[nH]n2)n1`, “inactive”; that for `O=C(O)c1csc(-n2[nH]c(-c3ccc(F)c(Cc4ccccc4)c3)cc2=O)n1`, 22.5 µM (active).
As for `COc1ccc(-n2ncc3c2CCCC3NC(=O)CN(C)C)cc1` (centres undefined), in test [6], the Potency entry is “inactive”.
In the case of `COc1cccc(CNc2ccc(S(=O)(=O)Nc3nc4ccccc4[nH]3)cc2)c1O`, the Potency entry in test [6] was “inactive”.
As for `COc1cccc(NC(=O)c2cc3c(-c4ccc(Cl)cc4)nn(C)c3s2)c1`, in test [6], the Potency entry is “inactive”.
The same measure, in the same setting: the result for `CCN(CC)S(=O)(=O)c1cccc(NC(=O)CNc2cccc(S(=O)(=O)N3CCOCC3)c2)c1` reads 10 µM (active).
Take `O=C(Nc1ccnc(Cc2ccccc2)c1)c1ccc(-c2cccc([N+](=O)[O-])c2)o1`: in test [6], the Potency is 2.01 µM (active).
On the same count and under the same terms, with `Cn1nc(-c2ccccc2)cc1C(=O)N[C@H](Cc1ccc2ccccc2c1)C(=O)O` the entry was “inactive”; with `O=[N+]([O-])c1ccc(S(=O)(=O)Nc2nc(-c3ccccc3)cs2)cc1`, 3.57 µM (active).
The same measure, in the same setting: with `Cc1ccc(-c2cc(-c3c(Cc4ccc(S(N)(=O)=O)c(F)c4)c(CC4CC4)nn3-c3nc(C(=O)O)cs3)ccc2F)s1` the figure was 17.9 µM (active); with `CC(C)CCn1c(O)c(N=NC(=O)c2cccnc2)c2ccccc21`, “inactive”; with `CCOc1ccc(NC(=O)CSCC(=O)Nc2ccc(C)cc2)cc1`, “inactive”.
Consider `O=C(Nc1ncc(Cc2ccc(C(F)(F)F)cc2)s1)C1CCC(c2ccccc2)CC1` (centres undefined), for which the Potency result in test [6] is “inactive”.
Regarding `O=C(NC1CCCN(Cc2ccccc2)C1)c1ccc(-c2cccc([N+](=O)[O-])c2)o1` (centres undefined), the Potency in test [6] is 14.1 µM (active).
For the compound `COc1cccc(-c2cnc(N3CCC(C(N)=O)CC3)s2)c1`, the Potency entry in test [6] is “inactive”.
Still for that read-out and setting: with `Oc1[nH]c2ccccc2c1N=NC(=S)Nc1cccnc1` the entry was “inactive”; with `COc1ccc(-c2nnc(SCC(=O)Nc3ccc(C(C)=O)cc3)o2)cc1`, “inactive”.
The same measure, in the same setting: the result for `Cc1ccc(NC(=O)c2cc(-c3cccs3)on2)cc1C` reads “inactive”.
Same read-out and setting: the result for `C=Cc1cc(NC(=O)CN)cc(-c2nn3c(=O)cc(N4CCNCC4)nc3s2)c1` reads “inactive”.
Take `Cc1sc(NC(=O)Cc2ccc3c(c2)OCO3)nc1-c1ccc2c(c1)CCN2C(=O)c1cncn1C`: the Potency in test [6] was 7.94 µM (active).
Same read-out and setting: the result for `O=C(c1ccc(F)cc1)c1no[n+]([O-])c1C(=O)c1ccc(F)cc1` reads 12.7 µM (active); that for `COc1cccc(N2CCN(C(=O)CCCCCn3c(=O)[nH]c4ccccc4c3=O)CC2)c1`, “inactive”; that for `COCCN(C)S(=O)(=O)c1ccc(NC(=O)c2ccc(CN3CCc4ccccc4C3)cc2)cc1`, “inactive”.
On the same count and under the same terms, the result for `CC(=O)Nc1ccc(NC(=O)c2cc(=O)c3ccccc3o2)cc1` reads “inactive”; that for `COc1ccc(-n2ncc3c2CCCC3NC(=O)c2cc(NC(C)=O)ccn2)cc1` (centres undefined), “inactive”; that for `O=C(Nc1ccccc1C(=O)Nc1cccc(C(F)(F)F)c1)c1ccc(Cl)cc1`, “inactive”.
In the case of `Cc1ccc(NS(=O)(=O)c2cc(N[C@@H](C)CO)cc3c2NC(=O)CC3)cc1C`, the Potency result in test [6] was “inactive”.
On the same count and under the same terms, the result for `O=C(Nc1ccccc1OC(F)(F)F)c1csc(-c2ccc(F)cc2)n1` reads “inactive”.
As for `Cc1cccc(Nc2nc(-c3ccccc3)c3cc(Cl)ccc3n2)c1`, the Potency in test [6] is 12.6 µM (active).
Consider `CCOc1ccc(CNc2ccc3ccccc3c2)cc1`, for which, in test [6], the Potency is 2.83 µM (active).
Consider `CC(C)(C)CNc1ncnc2ccc(-c3ccc4c(c3)OCO4)cc12`, for which, in test [6], the Potency entry is “inactive”.
On the same count and under the same terms, the result for `COCc1ccc(-c2nn(Cc3ccccc3)c3ccccc23)o1` reads 11.3 µM (active); that for `COc1ccc(C(N)=O)cc1NC(=O)c1ccn(-c2ccc(F)cc2)n1`, “inactive”; that for `Cc1ccc(CNc2ncnc3c2oc2ccccc23)cc1`, “inactive”.
Still for that read-out and setting: with `O=C(CSc1nnc(-c2ccncc2)o1)Nc1ccc2c(c1)OCCO2` the entry was “inactive”; with `Cc1ccc(NC(=O)Nc2cc3c(cc2N2CCCCC2)n(C)c(=O)n3C)cc1Cl`, 3.55 µM (active) and 798 nM (active); with `c1ccc(Nc2cc(-c3ccoc3)ncn2)cc1`, “inactive”.
